Experimental data reported in PubChem BioAssay (NCI).
This is part of a sample that, as a whole, favours compounds with a hit. Of some 79,000 tested, about 15% had one in any assay. The source made the active and inactive calls. Cut-off read from the data, not from the text of the source: active = growth inhibition above about 70%; inactive = the rest.

Assays:
[1] = NCI Yeast Anticancer Drug Screen. Data for the rad50 strain (AID 155);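 note: 0% = growth of vehicle-only cultures of the same strain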; conditions: S. cerevisiae rad50 strain growth inhibition; at 50.0 µM; hits give high values
Procedure, shortened: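 DNA repair mutant yeast, compound exposure, growth read-out; inhibition is taken relative to vehicle.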

[2] = NCI Yeast Anticancer Drug Screen. Data for the mec2-1 strain (AID 157); conditions: S. cerevisiae mec2-1 strain, at 50.0 µM, hits give high values
Procedure, shortened: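 Compounds were applied to mec2-1 yeast cells. Their growth was then compared with that of vehicle-treated cultures to give growth inhibition.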

[3] = NCI Yeast Anticancer Drug Screen. Data for the sgs1 mgt1 strain (AID 161);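 note: 0% = growth of cultures given vehicle only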; conditions: S. cerevisiae sgs1 mgt1 strain, at 50.0 µM, hits give high values
Procedure, shortened: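 Yeast cells carrying a defined DNA-repair defect were exposed to test compounds. Growth inhibition was measured relative to vehicle-treated controls.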

[4] = NCI Yeast Anticancer Drug Screen. Data for the cln2 rad14 strain (AID 165);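 note: 0% = growth equal to vehicle treated cultures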; conditions: S. cerevisiae cln2 rad14 strain, at 50.0 µM, hits give high values
Procedure, shortened: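 Strain: cln2 rad14 yeast, altered in cell cycle control and DNA damage repair. Read-out: growth inhibition vs vehicle.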

[5] = NCI Yeast Anticancer Drug Screen. Data for the bub3 strain (AID 167); conditions: S. cerevisiae bub3 mutant strain, at 50.0 µM, hits give high values
Procedure, shortened: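 In this screen, a yeast mutant lacking normal mitotic checkpoint function is challenged with compound. Relative growth versus vehicle gives the inhibition value.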

[6] = NCI Yeast Anticancer Drug Screen. Data for the mlh1 rad18 strain (AID 175); conditions: S. cerevisiae mlh1 rad18 strain growth inhibition; at 50.0 µM; hits give high values
Procedure, shortened: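 A repair-deficient yeast strain is exposed to test compound, and growth is scored relative to vehicle-treated controls.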

Measured: growth inhibition

CN(C)c1ccc(/C=N\NC(=S)NCCCN2CCN(CCCNC(=S)N/N=C/c3ccc(N(C)C)cc3)CC2)cc1
inactive: [1] 36.1% | [2] 9.4% | [3] 5.45% | [4] 17.6% | [5] 1.5% | [6] 27.2%

Cc1ccc(S(=O)(=O)OC2CCC3(C)C(=CCC4C3CCC3(C)C(C(C)CCCC(C)C)CCC43)C2)cc1 (stereo unspecified)
inactive: [1] 51.8% | [2] 26.8% | [3] 49.8% | [4] 10.8% | [5] 2.5% | [6] 37.5%

N#CC(=C1CCN(Cc2ccccc2)CC1)c1ccccc1
inactive: [1] 37.2% | [2] 12.7% | [3] 44.8% | [4] 47.6% | [5] 63.5% | [6] 35.2%

O=C(Nc1ccc(C(=O)CCl)cc1)Nc1ccc(C(=O)CCl)cc1
inactive: [1] 8.65% | [2] 14.1% | [3] 20.2% | [4] 0.35% | [5] 12.9% | [6] 14.6%

COc1ccc(OC)c(NC(=O)CCCC(=O)C(C#N)c2c(Cl)cccc2Cl)c1 (stereo unspecified)
inactive: [1] 8.6% | [2] 5.5% | [3] -5.7% | [4] -8.05% | [5] 9.2% | [6] -3.5%

O=C(Nc1ccccc1)C1(Cl)CCCCC1
inactive: [1] 11.7% | [2] -7.35% | [3] -8.7% | [4] -16.9% | [5] -4.7% | [6] 1.8%

Cc1ccc(-c2nc3ccccc3c(=O)n2/N=C/c2ccc(Cl)cc2Cl)cc1
inactive: [1] 9.05% | [2] 3.85% | [3] 7.65% | [4] 11.1% | [5] 7.35% | [6] 21.4%

O=P1(O)c2ccccc2CCc2ccccc21
inactive: [1] 10.1% | [2] -14.6% | [3] 3.7% | [4] 29.8% | [5] -11% | [6] 3.4%

CCOC(=O)C1=C(C)NC(C)=C(C(=O)OCC)C1C
inactive: [1] -29.1% | [2] -35.9% | [3] 4.5% | [4] -10.5% | [5] -22.1% | [6] -6.8%

O=C1CC2(CCC(O)(c3ccc(Cl)cc3)C(C(=O)c3ccc(Cl)cc3)C2)C(=O)c2ccccc2N1 (stereo unspecified)
inactive: [1] -15.1% | [2] -3.55% | [3] -16.9% | [4] -23.5% | [5] -19.4% | [6] -48.6%

CCS(=O)CCC(N)C(=O)O (stereo unspecified)
inactive: [1] -9.7% | [2] -20.1% | [3] 1.65% | [4] -19.6% | [5] 5.7% | [6] -3.6%

CCCCCCCCCC(C)=O
inactive: [1] -9.8% | [2] -4.4% | [3] -16% | [4] -17.9% | [5] 4.45% | [6] -12.2%

Nc1cccc2ccc(S(=O)(=O)O)cc12
inactive: [1] -3.05% | [2] -9% | [3] -24.4% | [4] -13.8% | [5] -9.9% | [6] 8.85%

CC1(C)OC(C2SCCS2)C2OC(=O)C(O[Si](C)(C)C(C)(C)C)C2O1 (stereo unspecified)
inactive: [1] 18.2% | [2] 16.2% | [3] 2.75% | [4] 0.9% | [5] -2.6% | [6] -1.5%

CC(C)(C)NC(=O)Oc1ccccc1C(N)=O
inactive: [1] 4.4% | [2] -3.45% | [3] -5.2% | [4] -78.4% | [5] 4.9% | [6] -11.7%

O=c1[nH]c(=S)c2ncn(C3OC(CO)C(O)C3O)c2[nH]1 (stereo unspecified)
inactive: [1] -0.5% | [2] -13.7% | [3] -11.1% | [4] 4.4% | [5] -1.1% | [6] 11.8%

CCCCCCCCCCCCCCCCCCn1cnc2c(=S)nc[nH]c21
inactive: [1] -37.5% | [2] -2.2% | [3] -0.75% | [4] -20.5% | [5] 0.5% | [6] -34.1%

O=C(O)C1C(C(=O)O)C1c1ncnc2nc[nH]c12 (stereo unspecified)
inactive: [1] -0.95% | [2] -13.7% | [3] -4.95% | [4] -26.8% | [5] -17.8% | [6] 7.4%

NNC(=O)C(=O)N/N=C1\CCCC1C(=O)CCC(=O)Nc1cccc(Cl)c1 (stereo unspecified)
inactive: [1] -35.5% | [2] -33.4% | [3] -32.3% | [4] -1.65% | [5] -24.1% | [6] -30.9%

CN(C)CCCn1c2ccccc2c2cnccc21
inactive: [1] 0.5% | [2] -10.9% | [3] -17.6% | [4] -54.5% | [5] -48.2% | [6] 14.8%

O=S(=O)(O)O.[NH-]CC1(C[NH-])CCCCC1.[Pt+2]
inactive: [1] -13% | [2] 17.9% | [3] -3.15% | [4] -0.7% | [5] -28.6% | [6] -46.4%

CNC(=O)C1CCC(=O)N1Cc1c[nH]c2ccccc12 (stereo unspecified)
inactive: [1] -4.6% | [2] -8.65% | [3] -1.75% | [4] 2.25% | [5] 8.75% | [6] -5.45%

CC1=CC(=O)C(=O)C2=C1OC1(C2)C(C)CCC2C3(C)CCC(O)C(C)(C)C3CCC21C (stereo unspecified)
active: [1] 86.5% | [2] 89.8% | [3] 89.1% | [4] 88.2% | [5] 86.3% | [6] 87.2%

CC12CCC(/C(=C/N(O)/C=C3\C(=O)C4(C)CCC3C4(C)C)C1=O)C2(C)C
inactive: [1] -17.6% | [2] -11.8% | [3] -30.1% | [4] 1.85% | [5] 6.75% | [6] 0.8%

O=c1c2cnc3cc(Cl)ccc3c2[nH]n1-c1ccc(Cl)cc1
inactive: [1] -1.3% | [2] 0.45% | [3] 1.85% | [4] -2.55% | [5] 2.75% | [6] 2.9%

CC(C)(CO)NO
inactive: [1] -13.7% | [2] -6.9% | [3] 3.05% | [4] -0.4% | [5] -14.3% | [6] -5.7%

OCc1ccccc1CC(O)c1ccccc1 (stereo unspecified)
inactive: [1] -23.7% | [2] -17.3% | [3] -20.2% | [4] -4.65% | [5] 0.05% | [6] -59.4%

CN(C)c1ccc(/C=C2N=C(/C=C\c3ccccc3)OC\2=O)cc1
inactive: [1] -5.5% | [2] 4.75% | [3] -6.05% | [4] 0.25% | [5] 7.55% | [6] 9.45%

COc1cccc(/C(C#N)=N/NC(=O)c2nc[nH]c2C)c1
inactive: [1] 9.5% | [2] 8.9% | [3] 19.8% | [4] 10.9% | [5] 13.1% | [6] 8.95%

CN(C)C(=N/O)/C(=N\O)N(C)C
inactive: [1] -5.05% | [2] -25% | [3] -23.1% | [4] -6.35% | [5] -23.8% | [6] -0.2%

N#C/C(C(N)=O)=C1\CCCc2sccc21
inactive: [1] -13.3% | [2] 5.9% | [3] -6.3% | [4] -30.1% | [5] -4.75% | [6] 3.4%

Cc1cc(CO)c(O)c(CN(CC(=O)O)CC(=O)O)c1
inactive: [1] 20.2% | [2] -14.9% | [3] 5.9% | [4] -1.4% | [5] 21.6% | [6] -0.7%

CC(C)OC(CCCl)c1ccc(Cl)cc1 (stereo unspecified)
inactive: [1] -7% | [2] -9.2% | [3] -22.1% | [4] 7.2% | [5] -37.6% | [6] -2.25%

c1ccc2nn(C3CCCCO3)nc2c1 (stereo unspecified)
inactive: [1] -8.05% | [2] -9.85% | [3] -25.9% | [4] -18.1% | [5] 5.65% | [6] -54.6%

COc1ccc(N=Nc2c(-c3ccccc3)nn(C(=O)CC(=O)Nc3cccc(Cl)c3)c2-c2ccccc2)cc1
inactive: [1] -2.65% | [2] 5.9% | [3] -6.3% | [4] 12.6% | [5] 26.3% | [6] -13.5%

CCCCCCCCCC1OC(C)C(C)O1 (stereo unspecified)
inactive: [1] 24.6% | [2] 7.55% | [3] 16.3% | [4] -19.1% | [5] 1.55% | [6] 29.4%

CC(C)CCCC(C)C1CCC2C3CC=C4CC(OC(=O)Nc5ccc(S(=O)(=O)N6CCCCC6)cc5)CCC4(C)C3CCC12C (stereo unspecified)
inactive: [1] 2.3% | [2] 2.45% | [3] 1.65% | [4] -5.8% | [5] -3.75% | [6] 6.45%

COc1cccc(-c2cc(=O)c3cccc(CC(=O)O)c3o2)c1
inactive: [1] 5.9% | [2] -4.9% | [3] -11.6% | [4] 2.85% | [5] -2.35% | [6] -30.9%

CCOC(=O)CCCC(NC(=O)c1ccc(N2CCN(c3c(N)nc(N)nc3NC)CC2)cc1)C(=O)OCC (stereo unspecified)
inactive: [1] 9.95% | [2] 5.75% | [3] -0.4% | [4] 6.55% | [5] -3.95% | [6] -2.3%

Nc1nc2ccc3ccccc3c2c(=O)[nH]1
inactive: [1] -4.35% | [2] 2.35% | [3] -1.55% | [4] -10.1% | [5] -15.6% | [6] 12.7%

C/C=C/C=c1/[nH]c(=O)/c(=C\C)[nH]c1=O
inactive: [1] -6.85% | [2] -5.15% | [3] -10.6% | [4] -21.5% | [5] 0.95% | [6] -14.2%
